# PvdQ acylase = P. aeruginosa PvdQ acylase inhibition | 340,000 compounds, 0.063% hits | purified PvdQ acylase, fluorescence plate reader | inhibition, % at 10 µM; in the data active = inhibition above about 30%, passing the limit was not always enough;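 note: 0% = vehicle neutral wells and 100% = reference inhibitor wells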
# HTR5A ag = activates human HTR5A in OPRM1-OPRD1 agonist counter-screen; P47898; HTR5A agonist assay, luminescence, cell-based; activation, % at 9.3 µM; 340,000 compounds, 0.61% hits; in the data active = activation mostly above about 9.5%, no sharp cut-off; inactive = mostly below about 7.6%;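 note: 0% = cells with vehicle only and 100% = reference agonist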
# HTR5A inv ag = HTR5A inverse agonism, opioid heterodimer counter-screen | 340,000 compounds, 0.083% hits | AID 504634 | HTR5A cell line, luminescence | P47898 | inhibition, % at 9.3 µM; in the data active = inhibition mostly above about 23%, no sharp cut-off; inactive = mostly below about 18%;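 note: 0% = cells with DMSO and 100% = no-cell wells with DMSO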
# MOR-DOR inv ag = mu-delta opioid heterodimer inverse agonism | cell-based MOR-DOR heterodimer luminescence | inhibition, % at 9.3 µM | 340,000 compounds, 0.21% hits | P35372+P41143; in the data active = inhibition above about 22%, passing the limit was not always enough;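 note: 0% = cells with DMSO and 100% = wells without cells with DMSO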
# Target sequence (P35372 whole entry, looked up): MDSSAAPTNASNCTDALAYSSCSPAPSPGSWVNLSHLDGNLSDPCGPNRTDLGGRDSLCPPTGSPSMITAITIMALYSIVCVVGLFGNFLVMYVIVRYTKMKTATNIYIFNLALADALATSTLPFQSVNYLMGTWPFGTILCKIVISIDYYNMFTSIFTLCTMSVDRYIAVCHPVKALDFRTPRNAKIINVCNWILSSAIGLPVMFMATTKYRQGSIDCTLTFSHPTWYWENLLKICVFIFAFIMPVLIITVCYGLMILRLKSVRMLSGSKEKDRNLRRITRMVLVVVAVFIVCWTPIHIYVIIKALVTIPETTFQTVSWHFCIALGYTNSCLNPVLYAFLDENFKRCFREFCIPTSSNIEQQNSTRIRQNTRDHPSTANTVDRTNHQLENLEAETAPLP
# Target sequence (P41143 whole entry, looked up): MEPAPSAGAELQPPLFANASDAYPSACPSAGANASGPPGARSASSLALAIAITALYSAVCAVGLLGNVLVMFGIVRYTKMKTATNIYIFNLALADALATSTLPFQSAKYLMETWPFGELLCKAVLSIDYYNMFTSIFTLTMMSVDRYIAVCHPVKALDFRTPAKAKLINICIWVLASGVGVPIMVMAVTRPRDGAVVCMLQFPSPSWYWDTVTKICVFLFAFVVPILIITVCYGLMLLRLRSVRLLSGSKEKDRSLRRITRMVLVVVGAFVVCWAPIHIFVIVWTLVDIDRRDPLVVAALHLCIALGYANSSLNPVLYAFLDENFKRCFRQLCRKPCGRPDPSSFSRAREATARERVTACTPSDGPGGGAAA
# OPRM1-OPRD1 ag = OPRM1-OPRD1 heterodimerization agonism; 340,000 compounds, 0.3% hits; activation, % at 9.3 µM; cells, luminescence; P35372+P41143; in the data active = activation above about 18%;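 note: 0% = vehicle-treated cells and 100% = reference agonist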
# Yeast superoxide = lowers age-related superoxide in aged yeast cells | 330,000 compounds, 0.18% hits | superoxide response (% of plate mean), % at 10 µM | S. cerevisiae aged cells, superoxide DHE fluorescence; stronger effect = lower value;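 active = superoxide response under a set limit, about three screen SD below normal, cut at about 65% in these data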;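 note: yeast aged for seven days with compound at 30 °C before DHE staining; 100% = average MFI of all compound-treated wells on the plate with controls excluded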
# Superoxide pick = yeast aging superoxide inhibition, cherry pick confirmation; shares compounds with Yeast superoxide; S. cerevisiae aging, superoxide DHE fluorescence; stronger effect = lower value; superoxide response (% of plate), % at 10 µM; 850 compounds, 1% hits; AID 434994;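 active = superoxide signal below 65% of the plate average of sample wells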;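 note: cells aged with compound for 7 days at 30 degrees C before staining; 100% equals mean DHE fluorescence of all compound wells on the plate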
# DHE fluor count = compound alters DHE oxidation or fluorescence in yeast | shares compounds with Yeast superoxide | S. cerevisiae BY4741, flow cytometry; stronger effect = lower value | fluorescence response, % at 10 µM | 850 tested, under 10 active | AID 435000;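 active = fluorescence response below 15%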;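 note: percent of the mean fluorescence averaged over all compound wells on the plate; lower means stronger quenching of DHE signal or ROS scavenging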
# Active calls of the source: *; . = not tested or not shown. A selection: hits, their analogues and other compounds. The true share with any hit is near 1.3%.
SMILES,PvdQ acylase,HTR5A ag,HTR5A inv ag,MOR-DOR inv ag,OPRM1-OPRD1 ag,Yeast superoxide,Superoxide pick,DHE fluor count
COc1ccccc1NC(=O)CN1CCN(c2ccccn2)CC1,-5.8,5.1,-9.3,2.0,-0.4,136.3,99.3,117.4
COc1ccc(-n2ncc3c(NCC(C)C)ncnc32)cc1,-15.3,4.7,-10.3,5.4,-1.1,77.5,116.7,106.4
CC(C)c1ccc(NC(=O)CNCC(c2ccccc2)N(C)C)cc1 (stereo unspecified),-15.9,-5.9,-1.2,-1.4,0.3,87.7,.,.
CCOC(=O)C1CCN(C(=O)COC(=O)c2ccc(=O)n(Cc3ccccc3)n2)CC1,7.0,-0.6,-10.0,12.2,-1.9,106.2,.,.
CCC(=O)N1c2ccc(S(=O)(=O)NCCc3ccccc3)cc2CC1C (stereo unspecified),-9.8,-1.6,18.1,2.8,-0.5,92.0,.,.
Cc1noc(C)c1COc1ccc(C(=O)Nc2ncccc2O)cc1,-3.9,3.5,-5.7,4.3,-0.9,92.3,.,.
CCCN(CC(=O)Nc1ccccc1C)C(=O)CCN1C(=O)c2cccc([N+](=O)[O-])c2C1=O,-19.0,0.6,24.0,7.2,-1.1,106.0,.,.
Cc1ccc(C(=O)CSc2nnc(-c3ccc4[nH]c(C)c(C)c4c3)o2)cc1C,-18.7,-2.1,-13.9,14.2,-2.6,111.0,.,.
CCNC(=S)NNC(=S)NCc1ccccc1,-8.0,-3.1,12.5,20.9,-3.8,101.6,.,.
COc1cc(C(=O)O/N=C(\N)c2ccc([N+](=O)[O-])cc2)cc(OC)c1OC,4.6,4.0,-10.8,-73.8,10.2,124.6,.,.
CCN(CC(=O)NCc1cccs1)C(=O)c1cccc(S(=O)(=O)Nc2ccc(OC)cc2)c1,-11.7,0.3,-38.1,-5.6,0.9,94.0,.,.
COc1cc(C(=O)Nc2cccc(C)c2C)ccc1OCC(=O)N1CCOCC1,-7.7,1.5,-3.8,7.3,-1.8,78.0,.,.
COc1ccc(C)cc1NC(=O)CN1CCN(c2ccccn2)CC1,-10.1,-4.0,14.4,3.3,-0.7,103.1,107.2,93.4
O=C(CNc1ccc(Br)cc1)c1ccccc1,-13.1,1.2,-18.1,13.4,-2.6,92.1,.,.
CC(=O)OC1(C(C)=O)CCC2C3CC4OC45CC(O)CCC5(C)C3CCC21C (stereo unspecified),3.3,-6.0,24.4,6.2,-1.2,.,120.7,115.5
NC(=O)c1ccc(NC(=O)COC(=O)c2ccccc2Nc2ccccc2)cc1,-3.0,-2.0,5.2,10.4,-2.0,56.1*,95.9,97.8
O=C(CCC(=O)c1cccs1)NCCc1ccc(F)cc1,-10.1,13.5,-33.1,21.7,-4.2,93.8,.,.
COc1ccc2nc3ccccc3nc2c1NC(=O)c1ccccc1Cl,4.8,-1.5,3.9,16.8,-3.0,52.6*,79.6,92.7
Cc1ccc(C)c(S(=O)(=O)Nc2ccc(O)cc2)c1,-1.5,-0.3,-5.7,11.7,-2.0,91.9,107.5,111.0
CCC(C)c1ccc(NC(=O)c2cccnc2)cc1 (stereo unspecified),-10.5,3.3,-10.8,7.3,-1.4,97.1,.,.
COc1ccc(NC(=O)c2cccnn2)cc1,-12.9,-0.1,0.4,15.8,-2.7,101.2,.,.
COc1ccc(-c2sc3cc4c(cc3c2C#CCO)OCO4)cc1,-9.8,7.5,-9.4,-34.5,6.2,63.0*,103.0,92.4
C=CCNC(=O)c1onc(CSc2ccccc2)c1C(=O)NCC=C,-13.7,-2.3,17.3,-0.2,0.0,103.3,.,.
Cc1nn(CC(C)C)c(Cl)c1C(=O)N(c1ccc(Cl)cc1F)S(C)(=O)=O,7.7,4.4,2.4,-24.2,2.9,99.1,.,.
COc1ccc(NS(=O)(=O)c2ccc(S(=O)(=O)N3CCCC3)cc2)cc1Cl,2.5,-0.1,0.4,9.4,-2.2,108.0,.,.
SMILES,PvdQ acylase,HTR5A ag,HTR5A inv ag,MOR-DOR inv ag,OPRM1-OPRD1 ag,Yeast superoxide,Superoxide pick,DHE fluor count
COc1cc(OC)c(OC)cc1CN1CCC(O)CC1,-1.6,-2.5,11.2,14.0,-2.8,101.8,.,.
COc1ccccc1NC(=O)COc1coc(CN2CCN(c3ccccc3)CC2)cc1=O,1.5,7.1,-27.8,-10.5,1.6,107.0,.,.
O=C(CCc1ccccc1)NNC(=O)COc1ccccc1Cl,-0.6,-2.5,6.6,-11.5,1.5,107.9,.,.
CSc1ncc(Cl)c(C(=O)Nc2ccccc2C)n1,-12.5,-1.3,4.5,1.4,-0.3,102.5,101.2,107.0
CC(C)c1ccc(OCC(=O)NCc2n[nH]c(=O)c3ccccc23)cc1,-12.6,0.9,-2.7,7.4,-1.1,99.6,.,.
CC(C)N(CC(=O)Nc1ccc(Cl)cc1C(F)(F)F)C(=O)CCl,10.6,11.8*,-30.1,-4.4,1.0,94.0,.,.
Oc1ccccc1C=NN1CCCCCC1,-9.3,-0.9,3.6,-8.9,1.8,.,.,.
NC(=O)/C=C/C(=O)Nc1ccc(Cl)cc1,0.3,0.7,-1.7,13.4,-2.9,102.4,.,.
CC(C)(C)c1ccc(-c2n[nH]c(=S)n2/N=C/c2ccncc2)cc1,-9.4,-0.8,9.0,-17.7,3.5,43.5*,115.4,127.3
C/C(CCC12CC3CC(CC(C3)C1)C2)=N\NC(N)=S,-12.1,-1.5,-27.1,-1.2,0.2,64.0*,113.9,103.9
Cc1cccc(NC(=S)N/N=C2/CCCCc3ccccc32)c1,8.3,-12.2,42.7,16.2,-3.0,116.5,.,.
O=c1c2ccc(Cl)cc2nc(-c2cccc(C(F)(F)F)c2)n1O,-6.1,4.5,-11.6,-22.4,4.5,64.8*,87.5,88.6
CN(C)C(CNC(=O)CCc1nc2sc3c(c2c(=O)[nH]1)CCCC3)c1ccccc1 (stereo unspecified),-9.3,-7.3,22.4,0.6,-0.1,115.5,.,.
COc1ccc(C(=O)NCC(=O)OCC(=O)NC2CCCCCC2)cc1,-10.7,-1.0,3.9,1.6,-0.3,103.7,.,.
N#C/C(=C(/O)COC(=O)c1ccc(O)cc1)c1nc2ccccc2[nH]1,-12.9,3.1,-9.0,10.3,-2.0,98.8,.,.
COc1ccccc1N1CCN(S(=O)(=O)c2cn(C)cn2)CC1,-17.1,-1.6,6.5,5.5,-1.0,65.2*,92.9,103.2
CCOC(=O)c1ccccc1N/C=C/C(=O)c1cccs1,-4.5,4.4,1.5,-13.0,1.9,63.4*,110.0,90.5
NN=C1c2ccccc2C(=O)C1C(=O)C(c1ccccc1)c1ccccc1 (stereo unspecified),5.2,-1.9,7.7,13.9,-2.7,.,.,.

# Source: PubChem
